Source: PubChem
Compounds with a hit are over-represented: about 5.5% of the library has one in this group of screens.
Sfp inh: qHTS Assay for Inhibitors of Bacillus subtilis Sfp phosphopantetheinyl transferase (PPTase). 4'-phosphopantetheinyl transferase ffp (Bacillus subtilis), Q9F4F7. Biochemical Sfp PPTase activity, qHTS. Potency, µM, without a hit: largest response in the series, negative = inhibition, hits mostly inhibitors. actives 3.5% (n = 310,000). AID 1490, 2009;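 further: the enzyme is Sfp with the accession as filed and its product quenches rhodamine fluorescence; potency means the concentration at half of the fitted maximal effect; 0% = enzyme reaction without inhibitor and -100% = no enzyme wells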
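Compounds were incubated with enzyme (final 15 nM) for 15 min at room temperature before substrate addition started the reaction. Fluorescence at 525 nm excitation, 598 nm emission was recorded immediately and after 30 minutes.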
Coupling enz: qHTS Assay for Inhibitors of Fructose-1,6-bisphosphate Aldolase from Giardia Lamblia: Coupling assay counterscreen. coupling enzyme system counterscreen, AmpLite Red fluorescence. activity change, negative = inhibition, % at 58.2 µM, hits read low. actives 0.67% (n = 290,000); in the data active means activity change below about -30%
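Activity here indicates interference with the coupling reaction, not aldolase inhibition. Compounds at 57.5 uM final met coupling enzymes for 10 min at RT; substrate and AmpLite Red detection followed, with a 525/598 nm fluorescence read after 20 min.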
ELG1 DNA repair: qHTS screen for small molecules that inhibit ELG1-dependent DNA repair in human embryonic kidney (HEK293T) cells expressing luciferase-tagged ELG1; Potency, µM (series often up to 46.1 µM), inactives show top-dose activity change, negative = inhibition, usual class: inhibitors; HEK293T ELG1-luciferase reporter, luminescence, 16 h; DNA damage induced by 5-fluorouridine; AID 504467, 2011; actives 2.3% (n = 330,000); further: potency means the concentration at half of the fitted maximal effect; nearly all actives have a fitted effect of over 55% in size
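Luminescence from the luciferase reporter, measured 30 min after ONE-Glo reagent at room temperature, was the read-out. Beforehand, 2,000 cells per well were exposed for 16 hr at 37 °C to 5-fluorouridine together with compound or vehicle.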
Giardia kill: Small Molecules that selectively kill Giardia lamblia: qHTS; Giardia lamblia trophozoite viability; actives 0.15% (n = 340,000); activity change, % at 7.66 µM, hits read low; in the data active means activity change below about -80%; inconclusive means between about -30% and that limit;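 further: parasites exposed to compound for two days anaerobically before the ATP read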
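Compounds were tested on trophozoites seeded at 100 cells/well and held 48 hrs at 37 deg C anaerobically. An ATP-based luminescent kit measured the remaining live cells.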
The depositor's hits bear a star; ? = inconclusive; · = not tested or not shown. Unless noted, the call rests on the fitted dose curve; in most records, active means well fitted curve in the direction sought with a large enough effect; inconclusive means small, poorly fitted or top-dose-only effect, or another doubt; inactive means no such curve, though single readings can be large; an effect the other way counts as inactive or inconclusive. Unless noted, on the % scale 0 is the no-effect control and ±100 the full control effect.

SMILES	Sfp inh	Coupling enz	ELG1 DNA repair	Giardia kill
COc1ccc(OCC(O)Cn2c(Nc3cccc(C)c3)nc3c2c(=O)n(C)c(=O)n3C)cc1 (stereo not given)	-1%	2	18µM*	-8
CC(=O)c1c(C)[nH]c(C(=O)OCC(=O)Nc2ccc3c(c2)OCCO3)c1C	·	·	15µM*	17
Cc1ccc(S(=O)(=O)N(C)c2ccc(OC(C)C(=O)N(C)c3ccccc3)cc2)cc1 (stereo not given)	·	·	?	-17
O=C1/C(=C\c2cc(Br)cc(Br)c2O)SC(=S)N1Cc1ccccc1	63µM*	5	23µM*	4
O=C(NCC1CCCO1)C(c1cccs1)N(Cc1ccccc1Cl)C(=O)c1ccc(-c2ccccc2)[nH]1 (stereo not given)	1%	0	?	-2
O=C(Nc1ccc[n+](CC(=O)c2cccc3ccccc23)c1)c1ccccc1	56µM*	1	-8%	16
O=C(c1ccc2c(=O)n(-c3ccccc3)c(=S)[nH]c2c1)N1CCCCC1	-27%	1	3.3µM*	16
CC(=O)Nc1ccc(S(=O)(=O)NC2=C(N3CCN(c4ccc(F)cc4)CC3)C(=O)c3ccccc3C2=O)cc1	-13%	-56*	8.2µM*	12
CCOC(=O)c1[nH]c2ccccc2c1N=CN(C)C	·	·	·	2
CCCCCC(=O)Nc1cccc(C2=NOC3(C2)C[C@@H](C(N)=O)N(C(=O)c2ccc(OC)cc2)C3)c1 (stereo not given in full)	6%	4	-16%	-1
O=C(Nc1nccs1)C1CCCN1/C=C/C(=O)C(F)(F)F (stereo not given)	2%	·	?	10
CCCCC(=O)c1c(O)c2ccccc2oc1=O	6%	-9	?	14
CCCOC(=O)/C(=C\C=C\c1ccco1)NC(=O)c1ccccc1	50µM*	-1	14%	38
O=C(c1ccc(Cn2c(=O)[nH]c3ccccc3c2=O)cc1)N1CCN(c2ccc(F)cc2)CC1	-8%	4	18µM*	-17
CCCN1C2CCCC1CC(NC(=O)c1ccc(C(C)(C)C)cc1)C2 (stereo not given)	24%	2	16%	26
Cc1cc(C(=O)N/N=C/c2ccc(C)s2)n[nH]1	15%	0	?	-21
CC(C)CN1CC[C@@]2(CCCN(C(=O)c3cccc(F)c3)C2)C1	-11%	1	·	·
CCOC(=S)N/C(=N\S(=O)(=O)c1ccccc1)c1ccccc1	18µM*	4	-1%	-6
Cc1ccc(C(=O)Nc2nnc(-c3ccco3)o2)cc1	13%	-5	?	0
CCN(Cc1ccncc1)Cc1c(O)ccc2cc(Br)ccc12	45µM*	-54*	0%	14
Cc1cc2c(c(C)c1Cl)C(c1ccc3c(c1)OCO3)CC(c1ccccc1)O2 (stereo not given)	-15%	-1	·	-8
CCc1nnc(NC(=O)CN2CC(C)OC(C)C2)s1 (stereo not given)	-3%	3	1%	21
CNC(=S)NNC(=O)c1cn(C)nc1C	79µM*	0	12%	27
CCCS(=O)(=O)N1CCN(Cc2ccccc2[N+](=O)[O-])CC1	?	1	-1%	1
CCOC(=O)[C@H]1[C@H]2COc3ccc(Cl)cc3[C@@H]2N2C(=O)CNC(=O)[C@@]12C	·	·	8%	-21
SMILES	Sfp inh	Coupling enz	ELG1 DNA repair	Giardia kill
Cc1cccc(N(CC(=O)NCCSc2nc3ccccc3s2)S(=O)(=O)c2ccccc2)c1	9%	-1	16µM*	·
C[n+]1ccc(/C=C/c2ccccc2O)c2ccccc21	-6%	-11	?	32
O=C(O)c1cccc(NS(=O)(=O)c2ccc3nnn(O)c3c2)c1	?	20	6%	-8
Cc1ccc(S(=O)(=O)N(C)C)cc1NC(=S)Nc1cccc2ccccc12	-26%	-3	18%	-12
CCOC(=O)N1CCC(NC(=O)c2cc(C(=O)Nc3cccc(C(F)(F)F)c3)ccc2CO)CC1	10%	2	8.2µM*	14
O=C(CSS(=O)(=O)O)N1CCN(C(=O)c2ccoc2)CC1	16µM*	0	3%	9
O=C(C1CCN(S(=O)(=O)Cc2ccccc2)CC1)N1CCN(c2ncccn2)CC1	12%	2	-1%	5
C=CCn1c(SCC(=O)NCc2ccccc2)nnc1-c1ccccc1O	2%	0	18µM*	4
O=C1C2C3C=CC(CC3)C2C(=O)N1c1ccc(Cl)cc1Cl (stereo not given)	17%	2	6%	-12
COc1ccc(NC(=O)CN2c3cccc4cccc(c34)S2(=O)=O)cc1	-13%	-31*	?	-5
CCOc1cc(/C=C2/C(=O)ON=C2C)ccc1OCc1ccccc1F	20µM*	4	?	-1
C=CCn1c(CCNC(=O)c2ccc(Cl)c(Cl)c2)nnc1SCCOc1ccc(OC)cc1	1%	6	16µM*	13
C[C@@H](C(=O)NCc1ccc(C(F)(F)F)nc1)[C@H]1C[C@]1(C)[C@H](NC(=O)OCc1ccccc1)c1ccccc1	2%	-2	·	·
Nc1nnc(CC(=O)N/N=C/c2ccc(-c3ccccc3)o2)s1	?	-3	19%	0
c1cc(CNc2ccc(N3CCOCC3)cc2)ccn1	50µM*	-14	?	-5
CCn1c(SCc2cccc(F)c2)nnc1-c1cccnc1	6%	-2	3%	-8
O=C1c2ccccc2C(=O)N1CCSc1ncn[nH]1	-8%	0	?	-12
Cc1ccccc1NC(=O)c1ccc(S(=O)(=O)N(C)C)cc1	13%	-5	-9%	-9
COc1ccc(CN2CCCN(C)CC2)c(OC)c1C	79µM*	-4	9%	-7
O=[N+]([O-])c1cc(-c2nnc(Nc3ccc(O)cc3)c3ccccc23)ccc1N1CCOCC1	-10%	0	18µM*	23
C=C(NC(=O)C(=C)NC(=O)c1csc(C2=NC3c4csc(n4)C4NC(=O)c5csc(n5)C([C@@](C)(O)C(C)O)NC(=O)C5CSC(=N5)/C(=C\C)NC(=O)C(C(C)O)NC(=O)c5csc(n5)[C@]3(CC2)NC(=O)C(C)NC(=O)C(=C)NC(=O)C(C)NC(=O)C(C(C)CC)NC2C=Cc3c(C(C)O)cc(nc3C2O)C(=O)OC4C)n1)C(N)=O (stereo not given in full)	·	·	5.2µM*	·
CC1(CO)COC2(OC1)C(=O)Nc1ccccc12 (stereo not given)	·	·	26%	8
C=CCn1c(N)c(C(=O)Nc2ccc(C)c(C)c2)c2nc3ccccc3nc21	-1%	5	-6%	-1
CCOC(=O)[C@@H]1[C@H]2COc3cc(OC)ccc3[C@@H]2N2C(=O)N(c3ccc(F)cc3)C(=O)[C@]12C	2%	-1	1%	19
CCOC(=O)CC(=O)CSc1nc2nc(C)cc(C)n2n1	56µM*	0	5%	-4
CNC(=O)c1ccc(-c2sc3nc(N4CCOCC4)c4c(c3c2N)CC(C)(C)OC4)o1	79µM*	·	?	-26
